The text below walks through data of PubChem BioAssay (EPA / NIEHS).

The target in assay [1] is human RAR-related Orphan Receptor gamma (RORg), RORC (gene 6097) (UniProt P51449). Briefly: ATG_RORg_TRANS: Attagene TRANS-FACTORIAL HepG2 Assay for human RAR-related Orphan Receptor gamma (RORg) (AID 2283011; active = hit-call score of the fitted dose curve at least 0.9, where 1 is the maximum). In outline: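 Readout: reporter transcript induction (RT-PCR, fluorescent primer extension, capillary electrophoresis) after 24 h compound exposure of transiently transfected HepG2 cells carrying a RORg-Gal4 chimera and GAL4-UAS reporters; DMSO served as baseline, with increasing signal fitted.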
Sequence of human RAR-related Orphan Receptor gamma (RORg), RORC (gene 6097) (P51449 whole entry, looked up, the tested form may be a part): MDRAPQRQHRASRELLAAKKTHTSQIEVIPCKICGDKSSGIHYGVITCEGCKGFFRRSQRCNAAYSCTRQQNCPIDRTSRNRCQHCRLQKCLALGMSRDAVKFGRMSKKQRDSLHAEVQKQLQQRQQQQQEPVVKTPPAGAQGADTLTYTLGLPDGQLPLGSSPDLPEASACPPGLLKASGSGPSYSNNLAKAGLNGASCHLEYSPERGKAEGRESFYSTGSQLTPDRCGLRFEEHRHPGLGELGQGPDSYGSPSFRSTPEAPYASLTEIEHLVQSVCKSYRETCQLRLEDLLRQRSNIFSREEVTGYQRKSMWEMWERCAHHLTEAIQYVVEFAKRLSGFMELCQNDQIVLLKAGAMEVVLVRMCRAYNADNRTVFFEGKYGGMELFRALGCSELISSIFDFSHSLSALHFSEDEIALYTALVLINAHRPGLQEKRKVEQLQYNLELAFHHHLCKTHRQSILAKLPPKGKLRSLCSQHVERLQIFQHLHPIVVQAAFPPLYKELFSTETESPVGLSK

Assay [2] addresses human Retinoid X Receptor beta (RXRb), RXRB (gene 6257) (UniProt P28702). Briefly: ATG_RXRb_TRANS: Attagene TRANS-FACTORIAL HepG2 Assay for human Retinoid X Receptor beta (RXRb) (AID 2283013; active = hit-call score of the fitted dose curve at least 0.9, where 1 is the maximum). Put shortly:
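HepG2 cells were transiently transfected with multiplexed GAL4-UAS reporters and a chimeric RXRb-Gal4 construct, then exposed for 24 h. Reporter mRNA was quantified by RT-PCR, FAM labeling, HpaI digestion and capillary electrophoresis; gain of signal was scored against DMSO.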

Read-out in assay [3]: E-selectin (Homo sapiens) (UniProt P16581)
Nature of the assay: BSK_3C_Eselectin: BioMAP Diversity Plus: 3C Assay for Eselectin Biomarker Activity (AID 2283015). To be noted: primary human endothelial cells (HUVEC); actives raise or lower the signal. Put shortly: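 Primary human umbilical vein endothelial cells (3C system) were dosed with chemical and cell-surface E-selectin measured by ELISA 24 h later. Bidirectional curve fitting used DMSO as negative control and baseline.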

Read-out in assay [4]: Interleukin-1 alpha (IL1a), IL1A (gene 3552)
Briefly: BSK_BE3C_IL1a: BioMAP Diversity Plus: BE3C Assay for Interleukin-1 alpha (IL1a) Biomarker Activity (AID 2283016). Particulars: primary human bronchial epithelial cells; actives raise or lower the signal. Put shortly:
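Human primary bronchial epithelial cells, 24 h chemical exposure; IL-1a quantified by ELISA, fitted bidirectionally against DMSO. Cytotoxicity assessed in parallel by SRB total-protein staining at the time of measurement.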

Read-out in assay [5]: Monocyte Chemoattractant Protein-1 (MCP1), CCL2 (gene 6347)
Briefly: BSK_4H_MCP1: BioMAP Diversity Plus: 4H Assay for Monocyte Chemoattractant Protein-1 (MCP1) Biomarker Activity (AID 2283018). To be noted: primary human endothelial cells (HUVEC); actives raise or lower the signal. Put shortly:
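Human umbilical vein endothelial cells (4H system) exposed to chemicals for 24 h in 96-well format. MCP-1 measured by ELISA; bidirectional fitting against DMSO, with SRB total-protein staining in parallel cultures for cytotoxicity.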

Read-out in assay [6]: Interleukin-8 (IL8), CXCL8 (gene 3576)
Briefly: BSK_3C_IL8: BioMAP Diversity Plus: 3C Assay for Interleukin-8 (IL8) Biomarker Activity (AID 2283020). Particulars: primary human endothelial cells (HUVEC); actives raise or lower the signal. Put shortly: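 Primary human umbilical vein endothelial cells were dosed for 24 h. IL-8 was quantified by ELISA and fitted bidirectionally against DMSO. Cytotoxicity was assessed in parallel cultures by SRB staining at 560 nm.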

Read-out in assay [7]: Monokine induced gamma interferon (MIG), CXCL9 (gene 4283)
Briefly: BSK_3C_MIG: BioMAP Diversity Plus: 3C Assay for Monokine induced gamma interferon (MIG) Biomarker Activity (AID 2283021). To be noted: primary human endothelial cells (HUVEC); actives raise or lower the signal. In outline:
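HUVEC primary endothelial cultures dosed with chemical; MIG quantified by ELISA at 24 h. Data fitted bidirectionally against DMSO control, with parallel SRB total-protein staining for cytotoxicity.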

Assay [8] is described as follows: BSK_3C_SRB: Viability Assessment in the BioMAP Diversity Plus: 3C Assay (AID 2283023).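 Note: fitted both ways against DMSO so a hit may be signal rise or drop.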 To be noted: primary human endothelial cells (HUVEC). In outline:
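Primary human umbilical vein endothelial cells in the 3C system were read 24 h after compound dosing. Total protein was stained with 0.1% sulforhodamine B after 10% TCA fixation and read at 560 nm, with bidirectional fitting against DMSO as baseline.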

Read-out in assay [9]: Matrix Metallopeptidase 1 (MMP1), MMP1 (gene 4312)
Briefly: BSK_BE3C_MMP1: BioMAP Diversity Plus: BE3C Assay for Matrix Metallopeptidase 1 (MMP1) Biomarker Activity (AID 2283024). To be noted: primary human bronchial epithelial cells; actives raise or lower the signal. In outline:
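Human primary bronchial epithelial cells (BE3C system) dosed for 24 h; MMP-1 quantified by ELISA. Bidirectional fit against DMSO; cytotoxicity tracked in parallel cultures by SRB total-protein staining.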

Read-out in assay [10]: Pselectin, SELP (gene 6403)
Briefly: BSK_4H_Pselectin: BioMAP Diversity Plus: 4H Assay for Pselectin Biomarker Activity (AID 2283026). To be noted: primary human endothelial cells (HUVEC); actives raise or lower the signal. In outline:
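Primary human umbilical vein endothelial cells were treated 24 h, and cell-surface P-selectin was then quantified by ELISA. Bidirectional fit versus DMSO; cytotoxicity checked in parallel cultures by SRB total-protein staining.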

Assay [11] is described as follows: BSK_4H_SRB: Viability Assessment in the BioMAP Diversity Plus: 4H Assay (AID 2283027).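 Note: cells exposed to compound for 24 h before staining.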 Particulars: primary human endothelial cells (HUVEC). Put shortly: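 Absorbance at 560 nm of SRB-stained total protein served as the viability read-out in confluent primary human umbilical vein endothelium 24 h after chemical treatment. Curves were fitted bidirectionally against DMSO as negative control.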

The nature of assay [12]: BSK_BE3C_SRB: Viability Assessment in the BioMAP Diversity Plus: BE3C Assay (AID 2283028). Particulars: primary human bronchial epithelial cells. In outline: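 Human primary bronchial epithelial cells were exposed to test chemicals for 24 h. Total protein in parallel cultures was then measured by staining with 0.1% sulforhodamine B after 10% TCA fixation, with absorbance read at 560 nm. Activity was fitted bidirectionally against DMSO.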

Read-out in assay [13]: Thrombomodulin, THBD (gene 7056)
Briefly: BSK_3C_Thrombomodulin: BioMAP Diversity Plus: 3C Assay for Thrombomodulin Biomarker Activity (AID 2283029). To be noted: primary human endothelial cells (HUVEC); actives raise or lower the signal. In outline:
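Human umbilical vein endothelial cells were exposed to chemicals for 24 h; cell-surface thrombomodulin quantified by ELISA, with bidirectional fitting against DMSO baseline.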

Read-out in assay [14]: Urokinase-type plasminogen activator receptor (uPAR), PLAUR (gene 5329)
Nature of the assay: BSK_4H_uPAR: BioMAP Diversity Plus: 4H Assay for Urokinase-type plasminogen activator receptor (uPAR) Biomarker Activity (AID 2283030). To be noted: primary human endothelial cells (HUVEC); actives raise or lower the signal. In outline: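 Primary human umbilical vein endothelial cells were exposed to chemical for 24 h before cell-surface uPAR was quantified by ELISA. Activity was fitted bidirectionally against the DMSO negative control baseline.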

For assay [15], the target named is Retinoic acid receptor RXR-alpha (Homo sapiens) (UniProt P19793). Nature of the assay: ATG_RXRa_TRANS: Attagene TRANS-FACTORIAL HepG2 Assay for human Retinoid X Receptor alpha (RXRa) (AID 2283012; active = hit-call score of the fitted dose curve at least 0.9, where 1 is the maximum). Put shortly: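 HepG2 cells transiently transfected with GAL4-UAS reporter units and chimeric RXRa-Gal4 protein, treated 24 h. Reporter mRNA measured by RT-PCR, fluorescent labelling, HpaI digestion and capillary electrophoresis. Induction fitted against DMSO.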
Sequence of Retinoic acid receptor RXR-alpha (Homo sapiens) (P19793 whole entry, looked up, the tested form may be a part): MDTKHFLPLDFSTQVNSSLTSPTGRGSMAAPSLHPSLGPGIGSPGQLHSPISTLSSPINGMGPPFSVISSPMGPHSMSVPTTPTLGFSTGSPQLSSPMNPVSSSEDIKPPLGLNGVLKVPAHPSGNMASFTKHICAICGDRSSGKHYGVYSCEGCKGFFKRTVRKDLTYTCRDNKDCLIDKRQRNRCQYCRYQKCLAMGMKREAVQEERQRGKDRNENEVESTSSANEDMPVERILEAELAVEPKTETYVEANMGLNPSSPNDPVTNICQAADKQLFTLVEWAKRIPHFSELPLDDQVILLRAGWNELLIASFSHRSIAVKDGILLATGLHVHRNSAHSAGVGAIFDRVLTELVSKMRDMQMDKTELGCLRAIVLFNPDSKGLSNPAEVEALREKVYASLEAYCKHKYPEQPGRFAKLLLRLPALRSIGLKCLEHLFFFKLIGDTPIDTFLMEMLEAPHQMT

Assay [16] has as its target human Vitamin D Receptor (VDR), VDR (gene 7421) (UniProt P11473). Nature of the assay: ATG_VDR_TRANS: Attagene TRANS-FACTORIAL HepG2 Assay for human Vitamin D Receptor (VDR) (AID 2283022; active = hit-call score of the fitted dose curve at least 0.9, where 1 is the maximum). In outline:
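HepG2 cells were transiently transfected with multiple GAL4-UAS reporter units, so signal reflects exogenous chimeric receptor-Gal4 activity. After 24 h compound exposure, reporter mRNA was measured by RT-PCR, fluorescent labelling and capillary electrophoresis, fitted for gain of signal versus DMSO.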

Read-out in assay [17]: Monocyte Chemoattractant Protein-1 (MCP1), CCL2 (gene 6347)
Briefly: BSK_3C_MCP1: BioMAP Diversity Plus: 3C Assay for Monocyte Chemoattractant Protein-1 (MCP1) Biomarker Activity (AID 2283017). To be noted: primary human endothelial cells (HUVEC); actives raise or lower the signal. In outline: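 Primary human umbilical vein endothelial cells (3C system) were exposed to test chemical for 24 h, after which MCP-1 was quantified by ELISA. Activity was fitted bidirectionally against DMSO as negative control and baseline.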

A short description of assay [18]: BSK_3C_Vis: BioMAP Diversity Plus: 3C Assay for Morphology Visualization (AID 2283025).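 Note: fitted both ways so gain or loss versus DMSO counts.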 Particulars: primary human endothelial cells (HUVEC). In outline: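 Human umbilical vein endothelial cell morphology was inspected by light microscopy 24 h after chemical dosing; scored bidirectionally relative to DMSO.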
The target in assay [19] is human Thyroid Receptor alpha (THRa1), THRA (gene 7067) (UniProt P10827). Briefly: ATG_THRa1_TRANS: Attagene TRANS-FACTORIAL HepG2 Assay for human Thyroid Receptor alpha (THRa1) (AID 2283014; active = hit-call score of the fitted dose curve at least 0.9, where 1 is the maximum). In outline:
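HepG2 cells transiently transfected with multiplexed GAL4-UAS reporter units for exogenous chimeric THRa1-Gal4; reporter mRNA measured 24 h after dosing by RT-PCR, 6-FAM labelling, HpaI digestion and capillary electrophoresis. Gain-of-signal fitted versus DMSO baseline.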

Read-out in assay [20]: Human Leukocyte Antigen - DR isotype (HLADR), HLA-DRA (gene 3122)
Nature of the assay: BSK_3C_HLADR: BioMAP Diversity Plus: 3C Assay for Human Leukocyte Antigen - DR isotype (HLADR) Biomarker Activity (AID 2283019).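 Note: ELISA of cell-surface HLA-DR on HUVEC 24 h after dosing.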 To be noted: primary human endothelial cells (HUVEC); actives raise or lower the signal. In outline:
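Primary human umbilical vein endothelial cells (3C system) were dosed with compound and cell-surface HLA-DR was quantified by ELISA at 24 h. Activity was fitted bidirectionally against DMSO as negative control and baseline.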

The structures appear in SMILES notation. Records with an inconclusive call do not appear. A structure can be active in one record and inactive in another. Calls of active or inactive are those of the source. Rule for the calls, unless noted: active = hit-call score of the fitted dose curve at least 0.9, where 1 is the maximum; inactive = score below 0.9.

Sequence of E-selectin (Homo sapiens) (P16581 whole entry, looked up): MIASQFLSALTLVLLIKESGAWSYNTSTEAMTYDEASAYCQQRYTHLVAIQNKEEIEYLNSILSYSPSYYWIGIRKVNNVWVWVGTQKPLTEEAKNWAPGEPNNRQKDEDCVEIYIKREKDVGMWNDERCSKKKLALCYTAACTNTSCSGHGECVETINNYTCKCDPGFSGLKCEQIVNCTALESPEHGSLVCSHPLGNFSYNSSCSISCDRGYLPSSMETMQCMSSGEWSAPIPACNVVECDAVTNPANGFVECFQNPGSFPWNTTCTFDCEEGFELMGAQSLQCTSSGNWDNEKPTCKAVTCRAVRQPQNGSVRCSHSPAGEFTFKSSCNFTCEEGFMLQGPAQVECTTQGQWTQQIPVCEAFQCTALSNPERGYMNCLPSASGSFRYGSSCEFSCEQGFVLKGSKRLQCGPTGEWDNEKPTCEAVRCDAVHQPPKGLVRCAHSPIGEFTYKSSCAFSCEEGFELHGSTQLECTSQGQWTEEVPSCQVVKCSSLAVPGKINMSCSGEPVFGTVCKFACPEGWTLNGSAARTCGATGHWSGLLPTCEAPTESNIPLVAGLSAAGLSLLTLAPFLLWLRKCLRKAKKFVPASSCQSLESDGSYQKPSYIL
Sequence of human Thyroid Receptor alpha (THRa1), THRA (gene 7067) (P10827 whole entry, looked up, the tested form may be a part): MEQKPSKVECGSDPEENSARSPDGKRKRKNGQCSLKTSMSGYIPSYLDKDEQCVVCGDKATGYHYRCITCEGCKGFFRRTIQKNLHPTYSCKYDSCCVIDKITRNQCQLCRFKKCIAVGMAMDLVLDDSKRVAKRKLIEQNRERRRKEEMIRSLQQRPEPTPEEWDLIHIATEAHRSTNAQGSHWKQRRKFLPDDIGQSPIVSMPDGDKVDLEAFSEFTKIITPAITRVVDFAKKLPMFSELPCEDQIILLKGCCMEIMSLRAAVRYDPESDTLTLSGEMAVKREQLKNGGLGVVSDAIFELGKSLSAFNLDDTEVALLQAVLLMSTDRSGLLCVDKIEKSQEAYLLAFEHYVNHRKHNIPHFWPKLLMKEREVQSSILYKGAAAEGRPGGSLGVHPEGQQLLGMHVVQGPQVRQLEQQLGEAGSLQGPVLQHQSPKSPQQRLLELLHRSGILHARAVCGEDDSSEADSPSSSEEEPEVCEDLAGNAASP
Sequence of human Retinoid X Receptor beta (RXRb), RXRB (gene 6257) (P28702 whole entry, looked up, the tested form may be a part): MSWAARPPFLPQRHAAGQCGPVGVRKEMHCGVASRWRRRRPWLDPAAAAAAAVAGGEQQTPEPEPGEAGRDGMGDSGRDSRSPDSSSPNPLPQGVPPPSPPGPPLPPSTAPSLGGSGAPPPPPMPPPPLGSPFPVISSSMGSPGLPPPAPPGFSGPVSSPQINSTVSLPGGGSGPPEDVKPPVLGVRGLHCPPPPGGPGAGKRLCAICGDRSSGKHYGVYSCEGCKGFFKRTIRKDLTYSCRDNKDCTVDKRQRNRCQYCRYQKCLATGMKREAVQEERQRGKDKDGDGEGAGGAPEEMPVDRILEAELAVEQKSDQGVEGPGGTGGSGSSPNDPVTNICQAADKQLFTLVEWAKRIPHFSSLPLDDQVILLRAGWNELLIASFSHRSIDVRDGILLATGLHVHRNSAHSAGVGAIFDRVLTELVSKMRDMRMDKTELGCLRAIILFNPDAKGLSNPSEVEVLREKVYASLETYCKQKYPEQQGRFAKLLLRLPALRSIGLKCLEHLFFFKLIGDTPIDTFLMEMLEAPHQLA
Sequence of human Vitamin D Receptor (VDR), VDR (gene 7421) (P11473 whole entry, looked up, the tested form may be a part): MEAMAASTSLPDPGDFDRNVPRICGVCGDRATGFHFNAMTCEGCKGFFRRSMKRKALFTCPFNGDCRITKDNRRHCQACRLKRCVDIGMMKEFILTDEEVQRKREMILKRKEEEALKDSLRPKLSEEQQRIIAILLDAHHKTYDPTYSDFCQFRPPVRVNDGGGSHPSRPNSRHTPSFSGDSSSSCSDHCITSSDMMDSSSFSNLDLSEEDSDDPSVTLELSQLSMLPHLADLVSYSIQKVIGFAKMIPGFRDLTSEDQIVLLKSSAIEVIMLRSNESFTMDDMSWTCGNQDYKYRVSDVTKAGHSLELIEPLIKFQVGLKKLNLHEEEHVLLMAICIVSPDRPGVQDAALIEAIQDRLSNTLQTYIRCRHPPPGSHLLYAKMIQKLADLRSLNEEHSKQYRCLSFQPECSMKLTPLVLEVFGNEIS

A word on the AC50: it is the concentration giving half of the maximal activity seen. Regarding `O=C(Cc1ccccc1)OCCc1ccccc1`, the call in [1], in assay [2], in assay [3], in assay [4], in assay [5] and in assay [6] was inactive. For the same molecule, the result in assay [7], in [8], in assay [9], in assay [10], in assay [11] and in assay [12] was inactive. In addition, the outcome in [13] and in assay [14] was inactive. The AC50 in [10] was 2.34 µM (active).
Take `c1ccc2c(c1)Oc1ccccc1O2`: the molecule was classed as inactive in [1], in [15], in assay [2] and in [16].
In the case of `Brc1ccc(Oc2c(Br)cc(Br)cc2Br)c(Br)c1`, the molecule was called inactive in assay [1] and in assay [2].
In the case of `Cc1cccc(C)c1NC(=O)CN1CCCC1=O`, in assay [15], the molecule was classed as inactive.
Consider `O=NN1CCCCCCC1`, for which the result in assay [15] and in assay [2] was inactive.
As for `Cc1cc(Cl)ccc1O`, the result in assay [15] was inactive. In addition, the AC50 in assay [2] is 100 µM (active).
Take `COCC(=O)N(c1c(C)cccc1C)[C@H](C)C(=O)OC`: the call in assay [1], in [3], in [4], in assay [17], in [5] and in [6] was inactive. Besides, the outcome in assay [7], in assay [8], in assay [9], in assay [18], in [10] and in [11] was inactive. The outcome in assay [12] and in [14] was inactive.
As for `CN(C)[C@@H]1C(=O)C(C(N)=O)=C(O)[C@@]2(O)C(=O)C3=C(O)c4c(O)ccc(Cl)c4[C@@](C)(O)[C@H]3C[C@@H]12`, the result in assay [1] and in assay [19] was inactive.
With `Cc1cc(C(F)(C(F)(F)F)C(F)(F)F)ccc1NC(=O)c1cccc(I)c1C(=O)NC(C)(C)CS(C)(=O)=O`, the result in [15] was inactive.
In the case of `OCCCCO`, the outcome in [1], in [3], in [4], in [5], in [6] and in assay [7] was inactive. The result in assay [8], in [9], in assay [10], in assay [11], in assay [12] and in assay [13] was inactive. Besides, in assay [14], the result was inactive.
Take `Oc1c(Cl)cc(Cl)cc1Cl`: the outcome in [1], in assay [19], in [3], in assay [4], in assay [17] and in assay [5] was inactive. Also, the outcome in [20], in [6], in assay [7], in [8], in [9] and in assay [18] was inactive. For the same molecule, the result in [10], in assay [11], in [12], in assay [13] and in [14] was inactive.
With `CC(C)CP(=S)(S)CC(C)C`, the outcome in assay [15] and in assay [2] was inactive.
As to `CCCCCCCCCCCCCCC(Br)C(=O)O` (centres undefined), the call in assay [1] and in assay [16] was inactive. For the same molecule, the AC50 in assay [2] was 9.18 µM (active).
With `CCN(CC)C(=O)C(Cl)=C(C)OP(=O)(OC)OC`, the call in assay [1], in assay [19], in assay [3], in assay [4], in assay [5] and in assay [20] was inactive. The outcome in [6], in assay [7], in [8], in assay [9], in [18] and in assay [10] was inactive. Further, the result in assay [11], in [12], in assay [13] and in assay [14] was inactive.
